Source: PubChem (several laboratories)
CSC inhib – cancer stem cell viability inhibitors, primary screen, luminescence | 300,000 compounds, 1.1% hits | inhibition, % at 7.5 µM | cancer stem cell-like cells viability; in the data active means inhibition above about 75%; tested in HMLE shEcad cells
Beta cell apopt – inhibitors of cytokine-induced beta cell apoptosis, primary screen, luminescence; protection from apoptosis, % (no concentration beside the values); 300,000 compounds, 0.8% hits; INS-1E cytokine-induced death, ATP luminescence, 48 h; percent of positive-control rescue, neutral wells zero;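 active means Every replicate reaches about 75%, or at least half do and their mean reaches it too, limit read from the data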;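 further: higher means more ATP so stronger rescue from cytokine killing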
MPTP inh – mitochondrial permeability transition pore inhibitors, primary screen, biochemical, isolated mouse mitochondria, absorbance | Ca2+ swelling absorbance, 30 min | inhibition, % at 10 µM | 360,000 compounds, 1.4% hits | AID 602449, 2012;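 active means inhibition of 50% or more, scaled per plate between neutral and stimulator controls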
Gli-Sufu antag – Gli-Sufu pathway antagonists, primary screen, luciferase luminescence, Sufu-KO-LIGHT cells, uHTS | Sufu-KO-LIGHT fibroblasts, Gli luciferase reporter luminescence | inhibition, % at 5 µM | 340,000 compounds, 0.74% hits | AID 588413, 2011;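 active means inhibition above about 55%, limit read from the data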
Mdm2-MdmX inh – inhibitors of human Mdm2-MdmX association, primary screen, cell-based, luminescence, split luciferase, SaOS-2, uHTS | Protein Mdm4 (Homo sapiens) + E3 ubiquitin-protein ligase Mdm2 (Homo sapiens), … | SaOS-2 split-luciferase Mdm2/MdmX complementation | inhibition, % at 8 µM | 330,000 compounds, 3% hits | AID 485346, 2010;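 active means inhibition of at least 50% at 8 µM in the primary screen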
Target sequence (O15151 whole entry, looked up): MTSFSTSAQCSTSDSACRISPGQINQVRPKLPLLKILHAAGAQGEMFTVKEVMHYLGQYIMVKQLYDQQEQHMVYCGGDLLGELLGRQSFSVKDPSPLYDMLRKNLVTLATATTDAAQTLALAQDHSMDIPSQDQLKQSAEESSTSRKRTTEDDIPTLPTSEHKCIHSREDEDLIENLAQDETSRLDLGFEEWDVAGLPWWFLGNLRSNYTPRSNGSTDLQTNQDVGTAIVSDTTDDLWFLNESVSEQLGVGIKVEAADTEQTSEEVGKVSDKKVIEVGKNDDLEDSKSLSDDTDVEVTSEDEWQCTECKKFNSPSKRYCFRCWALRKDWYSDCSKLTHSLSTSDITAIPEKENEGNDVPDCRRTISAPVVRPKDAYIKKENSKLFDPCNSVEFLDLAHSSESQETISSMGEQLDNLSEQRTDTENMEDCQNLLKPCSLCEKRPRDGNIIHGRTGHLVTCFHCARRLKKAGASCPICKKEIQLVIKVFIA
Target sequence (Q00987 whole entry, looked up): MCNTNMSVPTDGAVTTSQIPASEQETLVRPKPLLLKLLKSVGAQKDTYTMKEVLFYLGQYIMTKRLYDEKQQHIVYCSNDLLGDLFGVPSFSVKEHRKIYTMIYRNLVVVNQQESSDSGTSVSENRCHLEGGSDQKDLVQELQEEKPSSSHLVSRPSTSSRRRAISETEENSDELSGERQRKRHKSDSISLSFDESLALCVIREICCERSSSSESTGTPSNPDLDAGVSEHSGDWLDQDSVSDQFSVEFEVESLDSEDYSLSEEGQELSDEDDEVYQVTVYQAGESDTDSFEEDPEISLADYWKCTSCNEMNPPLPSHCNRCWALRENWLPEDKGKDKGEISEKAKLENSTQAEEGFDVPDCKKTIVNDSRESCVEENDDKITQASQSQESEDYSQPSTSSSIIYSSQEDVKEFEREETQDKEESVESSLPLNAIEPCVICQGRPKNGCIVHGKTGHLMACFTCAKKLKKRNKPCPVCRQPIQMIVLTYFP
NR3A LBD binder – binders of NR3A ligand-binding domain, primary screen, biophysical, differential scanning fluorimetry, uHTS | Glutamate receptor ionotropic, NMDA 3A (GRIN3A) ligand-binding domain | NR3A LBD differential scanning fluorimetry, Tm shift; 0% = protein alone, 100% = glycine-bound protein | Tm shift relative to glycine control, % at 25 µM | 340,000 compounds, 2.5% hits;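 active means melting temperature shift of at least 10% of the positive control shift, at one fixed dose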
Gli antag conf – Gli-SUFU pathway antagonists, confirmation, single concentration, luciferase luminescence, Sufu-KO-LIGHT cells; 2,500 compounds, 40% hits; inhibition, % at 5 µM; AID 602428, 2012; Gli luciferase reporter; shares compounds with Gli-Sufu antag;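 active means mean inhibition at 5 µM reaching about 45%, limit read from the data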
Gli cytotox – cytotoxicity in Sufu-KO-LIGHT cells, confirmation, cytotoxicity control for Gli-SUFU antagonist project, cell-based, ATP luminescence, single concentration; shares compounds with Gli-Sufu antag; cytotoxicity, % at 5 µM; 2,500 compounds, 32% hits; AID 651994, 2013;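 active means mean cytotoxicity at 5 µM above about 25%, limit read from the data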;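 further: cells exposed to compound overnight for roughly 16 to 18 hours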
Wnt3a counter – Wnt3a reporter signal inhibition, confirmation, counter-screen for Gli-SUFU antagonist project, Wnt-LIGHT cells, luminescence, single concentration; shares compounds with Gli-Sufu antag; 2,500 compounds, 20% hits; Wnt3a-driven luciferase reporter; inhibition, % at 6.25 µM;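 active means mean inhibition above about 25%, limit read from the data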
Rh123 counter – fluorescence retest of MPTP screen hits in isolated mitochondria, single concentration | shares compounds with MPTP inh | membrane potential, Rhodamine 123 fluorescence | inhibition, % at 10 µM | 5,000 compounds, 78% hits | AID 624504, 2012; in the data active means inhibition above about 22%
Of the large screens only hits and unclear results are named; the others gave an inactive call (follow-up assays come after a bar, where shown). Rows were chosen to be rich in hits. Some 6.6% of all compounds tested hit in one or more screens of this group.

Cc1cc(C)c(CN2CCN(C(=O)Cn3cnc4c(NCc5ccccc5)ncnc43)CC2)c(C)c1	MPTP inh 80, Gli-Sufu antag 60 (no result: CSC inhib, Beta cell apopt) | Gli antag conf 67 | Gli cytotox 42 | Wnt3a counter 39 | Rh123 counter 84
O=C(Nc1nc(=O)c2ccccc2s1)c1ccccc1	none
Cc1cnccc1CN(C)Cc1nc(Cc2ccccc2Cl)no1	Gli-Sufu antag 55 | Gli antag conf inactive | Gli cytotox inactive | Wnt3a counter inactive
COc1ccc(COc2ccccc2C(=O)NCc2ccccc2)cc1F	MPTP inh 96 (no result: Beta cell apopt) | Gli antag conf inactive | Gli cytotox inactive | Wnt3a counter inactive | Rh123 counter 88
O=[N+]([O-])c1cc(/C=N/N/C(=N/c2ccccn2)c2ccccn2)ccc1O	MPTP inh 78, Gli-Sufu antag 79 | Gli antag conf inactive | Gli cytotox 27 | Wnt3a counter inactive | Rh123 counter inactive
COc1ccc(S(N)(=O)=O)cc1C(=O)NNC(=O)CN(C)S(=O)(=O)c1ccc(Cl)cc1	none
COc1ccc(C(CCN(Cc2ccc(OC)c(OC)c2)C(C)=O)c2ccccc2)cc1 (stereo not drawn)	Gli-Sufu antag 57 (no result: CSC inhib) | Gli antag conf inactive | Gli cytotox inactive | Wnt3a counter inactive
COc1cc(C(CC(=O)N2CCCC2)c2c(OC)cc(OC)c3c(-c4ccccc4)cc(=O)oc23)cc(OC)c1OC (stereo not drawn)	none
CC(C)N(Cc1ccccc1)S(=O)(=O)c1ccc(F)cc1	Gli-Sufu antag 59.4 | Gli antag conf 48.7 | Gli cytotox 33.6 | Wnt3a counter 32.8
COc1cc(/C=N/NC(=O)c2cc(-c3ccccc3OC(C)C)nc3ccccc23)ccc1O	none
O=C(/C=C/c1ccc2c(c1)OCO2)Nc1nncs1	none (no result: Beta cell apopt)
CCC1=Nc2cc(C(=O)NCc3ccco3)ccc2Sc2ccc(Cl)cc21	none | Gli antag conf 56 | Gli cytotox 52 | Wnt3a counter inactive
CC1CCCCC1NC(=O)/C(C#N)=C/c1ccc(F)c(F)c1 (stereo not drawn)	none
CCN(C(=O)COC(=O)/C=C/c1cnc2ccccc2n1)C1CCS(=O)(=O)C1 (stereo not drawn)	Gli-Sufu antag 56.1 | Gli antag conf inactive | Gli cytotox inactive | Wnt3a counter inactive
Cc1c(NC(=O)OC(C)C)sc(=S)n1C	none
Cc1ccc(-c2nc(N)sc2CC(=O)OCC(=O)NCCC(C)C)cc1	Gli-Sufu antag 58 | Gli antag conf inactive | Gli cytotox inactive | Wnt3a counter 31
O=C(c1cc2cc(F)ccc2[nH]1)N1CCC(Cc2ccccc2)CC1	none
Cc1ccc(C23CC4CC(CC(NC(=O)NN)(C4)C2)C3)cc1	none | Gli antag conf inactive | Gli cytotox inactive | Wnt3a counter inactive
